According to ChEMBL document CHEMBL4513216, “Probing the Open Global Health Chemical Diversity Library for Multistage-Active Starting Points for Next-Generation Antimalarials” (ACS Infect Dis, 2020):
About 2,700 (4%) of roughly 68,000 compounds showed an effect of 50% or more. The full list was thinned out, with strong results kept by preference.

System: Plasmodium berghei
Test: Screen against P. berghei liver stage (PbLuc), transformed with Luciferase, at 2uM
Type: functional, HepG2
Settings: tested at 2 uM

In order of rising INHIBITION:
1. COc1ccccc1CC(=O)N1CCC(NCc2cccnc2)CC1  -135.87%
2. CCc1nnc2n1CCN(C(=O)c1ccc3nc(C)c(C)nc3c1)C2  -72.78%
3. Cc1ccc2nc(C)cc(C(=O)NC(C)c3nnn[nH]3)c2c1 (centres undefined)  -67.78%
4. CCOC1COC2(CCN(Cc3ccc4c(c3)OCO4)CC2)C1 (centres undefined)  -59.24%
5. O=C(NC1CCN(C(=O)C2CCCCC2)C1)c1ccncc1Cl (centres undefined)  -56.84%
6. CCCC(=O)N1CCCCC1c1nc(N(C)C)ncc1-c1cc(C)no1 (centres undefined)  -54.53%
7. CC(=O)Nc1nc(C2CCN(C(=O)C3CCC3)CC2)cs1  -49.56%
8. CCCc1nnsc1C(=O)N1CCN(CC(C)O)CC1 (centres undefined)  -47.97%
9. COc1ccccc1CC(=O)N1CCCC1Cn1nc(C)cc1C (centres undefined)  -43.79%
10. CCc1nnc2n1CCN(C(=O)c1ccc(C(F)(F)F)nc1C)C2  -41.59%
11. CCc1nnc2ccc(N3CCN(S(=O)(=O)c4ccc(C)s4)CC3)nn12  -37.47%
12. CCn1c(=NC(=O)CSCC(=O)Nc2nccs2)sc2ccccc21  -35.96%
13. CCc1nnc2n1CCN(C(=O)CN(C)Cc1ccccc1)C2  -34.45%
14. Cn1ncc2c1CCCC2NCc1cccc(F)c1 (centres undefined)  -33.95%
15. CNc1cccc(C2CCCN(C(=O)c3cncs3)C2)n1 (centres undefined)  -33.77%
16. Cc1ccc(N2CC[C@H]3CN(C(=O)c4ccn(C)n4)C[C@H]3C2)nn1  -32.66%
17. CCN(Cc1cnc(NCc2ccccc2)nc1)C1CCS(=O)(=O)C1 (centres undefined)  -30.2%
18. CC1=Nc2c(c(=O)[nH]n2C2CCCCC2)C(c2cccnc2)S1 (centres undefined)  -30.12%
19. Cn1c(=NC(=O)CSCC(=O)Nc2nccs2)sc2ccccc21  -29.3%
20. COCCNC(=O)Cn1c(C)cc2nc(SC)n(CC(C)C)c(=O)c21  -24.15%
21. CNC(=O)CN(C)c1cncc(OCc2ccccc2)n1  -22.24%
22. Cn1ncc2c1CCCC2NCc1ccc(Cl)s1 (centres undefined)  -21.31%
23. CC(C(=O)N1CCN(c2ccc(F)cc2)CC1)n1ccnc1 (centres undefined)  -20.89%
24. Cn1ncc2c(NCCOCc3ccccc3)nc(C3CCCC3)nc21  -19.29%
25. OCC1(Cc2cccc(Cl)c2)CCCN(c2ncccn2)C1 (centres undefined)  -16.17%
26. CC(C)(C)c1cc(C[C@H]2CNCC[C@H]2CC(=O)N2CCCCC2)no1  -13.88%
27. O=C(NCC1CCC2(CCNCC2)CO1)c1cnccn1 (centres undefined)  -13.14%
28. CC(C)(C)n1ncc2c1CCCC2NCc1ccc2c(c1)OCCO2 (centres undefined)  -12.39%
29. CC(C)C1CN(C(=O)c2ccsc2)CCS1 (centres undefined)  -9.94%
30. CCn1ncc2c1CCCC2NCc1ccc2c(c1)CCO2 (centres undefined)  -7.81%
31. CC(C)(C)c1nc(CC(=O)Nc2cnccc2O)cs1  -5.75%
32. CC(NC(=O)Nc1ccc(F)c(F)c1)c1nc[nH]n1 (centres undefined)  -5.51%
33. CCCc1cc(=O)[nH]c(-c2ccccc2CN(C)CCC(C)C)n1  -4.05%
34. CN(Cc1ccncc1)C1COC2(CCN(Cc3cccs3)CC2)C1 (centres undefined)  -3.11%
35. CCc1nnc2n1CCN(C(=O)c1cc3ccccc3[nH]1)C2  -3.06%
36. CCc1nnc2n1CCN(C(=O)CN(C)C1CC1)C2  -3.06%
37. Cc1cccc(CNC2CCCc3c2cnn3Cc2ccccc2)c1 (centres undefined)  -2.26%
38. O=C(NCc1nnc2n1CCCCC2)N(CC1CCOC1)C1CC1 (centres undefined)  -1.21%
39. O=C(NC1CC1)[C@@H]1CCO[C@@H]2CCN(C3CCCC3)C[C@H]21  -0.18%
40. CCc1cccc(OCC(=O)NC(C)c2nnc3n2CCC3)c1 (centres undefined)  0.31%
41. COc1cccc2c1N(C(=O)c1ccc(C)nc1)CCC2  0.79%
42. CN1CCOC[C@H]1c1nc(-c2ccc(F)cc2F)c[nH]1  3.55%
43. CC(C)(CNc1ccc2ccc(F)cc2n1)NS(C)(=O)=O  5.92%
44. CCn1cc(NC(=O)C2CCN(CC(=O)NC(C)(C)CC)CC2)cn1  7.13%
45. CN(C)Cc1nnc(C2CCCN(Cc3ccc(Cl)s3)C2)n1C (centres undefined)  7.64%
46. Cc1cnc(C)c(N2CCCC(CO)(Cc3cccc(Cl)c3)C2)n1 (centres undefined)  8.14%
47. CN(C)CC(c1ccccc1)N(C)C(=O)c1cccc(NCC(=O)O)c1 (centres undefined)  8.26%
48. CCCS(=O)(=O)N1CCN(c2ccc3nnc(CC)n3n2)CC1  8.76%
49. CN1CCCC(CCC(=O)N2CCc3c(nc(CC4CC4)[nH]c3=O)C2)C1 (centres undefined)  10.1%
50. Cc1ccc2[nH]c(=O)cc(C(=O)N[C@@H]3C[C@@H](CO)N(C)C3)c2c1  10.75%
51. Cc1ccnc(C2CCN(C(=O)c3cnn(C)c3)CC2)n1  11.74%
52. Fc1cccc(CN2CCC(c3n[nH]c4ncccc34)CC2)c1F  12.36%
53. N#Cc1cccc(CN2CC3(CCCCN3c3cccnc3)CC2=O)c1 (centres undefined)  12.57%
54. COCC1CC2(CCN(Cc3nccn3C)CC2)CN1c1ncccn1 (centres undefined)  12.88%
55. COCCNS(=O)(=O)c1ccc(Cl)c(C(=O)N(C)Cc2ccsc2)c1  13.76%
56. Cn1cc(CN2CCCCC2c2ccc(-c3cccc(Cl)c3)nc2)cn1 (centres undefined)  15.59%
57. COC1CN(C(=O)NC2CCCC2)CCC(=O)N(C)c2ccccc21 (centres undefined)  15.96%
58. CCOC1CC2(CCN(Cc3nccn3C)CC2)C1  16.98%
59. Fc1ccc(CN2CCC(c3n[nH]c4ncccc34)CC2)cc1F  19.51%
60. COC1COC2(CCN(Cc3ccc4c(c3)OCO4)CC2)C1 (centres undefined)  22.16%
61. CN(Cc1ccncc1)C1COC2(CCN(Cc3ccccn3)CC2)C1 (centres undefined)  23.59%
62. COc1ccc2c(c1)OCC(CNC(=O)c1cc[nH]c1C)C2 (centres undefined)  23.79%
63. O=C(NC1CCC1)[C@@H]1CCO[C@@H]2CCN(C3CCCC3)C[C@@H]21  23.93%
64. Cn1ccnc1CN1CCC2(CC1)COC2  24.23%
65. CCNC(=O)[C@@H]1C[C@H](NC(=O)c2cc(=O)[nH]c3ccc(C)cc23)CN1C  24.44%
66. CCC(C)(C)C(=O)Nc1ccc2ccn(CC(=O)NC)c2c1  24.51%
67. Cn1ccnc1CN1CCC2(CC1)CC(Oc1cccnc1)C2  24.83%
68. Cc1ccc(CNC2CCCc3c2cnn3C)s1 (centres undefined)  28.51%
69. COc1ccc2c(c1)OCC(CNC(=O)c1ccncc1)C2 (centres undefined)  31.38%
70. COc1cccc(CN(C)Cc2[nH]c3ccccc3c2C)c1O  33.32%
71. CN(C)c1cc(NCc2cnc3n2CCN(CC2CC2)CC3)ncn1  34.04%
72. COc1cccc(CN2CCc3nc4ccsc4c(=O)n3CC2)c1  34.9%
73. CS(=O)(=O)CCOCCNc1ccc2ccc(F)cc2n1  35.63%
74. CN(Cc1cccc(OCCO)c1)Cc1cccc2ncccc12  37.5%
75. CCc1nnc2n1CCN(C(=O)c1cc3cc(C)ccc3[nH]1)C2  37.68%
76. Cc1ccc(C(=O)N2CCN(C(=O)C(C)n3ccnc3)CC2)cc1F (centres undefined)  38.65%
77. COCC(=O)N1CCC2(CCC(C(=O)N3CCCC3)O2)CC1 (centres undefined)  41.38%
78. O=C(NCc1ccccn1)[C@]12COC[C@H]1CN(Cc1ccsc1)C2  42.62%
79. O=C(NCc1cnc2n1CCN(Cc1ccoc1)C2)c1ccno1  42.64%
80. CS(=O)(=O)c1ccc(C(=O)NCc2nc3cc(F)ccc3[nH]2)cc1  44.61%
81. COc1ccccc1CC(=O)N1CCC(NCc2ccncc2)CC1  44.71%
82. CC(=O)N1CCC(C(=O)NCc2ncc(-c3ccccc3)o2)CC1  45.67%
83. CNS(=O)(=O)c1csc(C(=O)N(C)Cc2sccc2C)c1  46.97%
84. CC(C)(CCS(C)(=O)=O)CNc1ccc2ccc(F)cc2n1  50.93%
85. Cc1cccc(CNC2CCCc3c2cnn3C)c1 (centres undefined)  51.21%
86. O=C(NC1CCC1)[C@@H]1CCO[C@@H]2CCN(C3CCCC3)C[C@H]21  51.26%
87. CCc1nnc2ccc(N3CCN(S(=O)(=O)c4ccc(Cl)s4)CC3)nn12  52.31%
88. COC1CC2(CCN(Cc3nccn3C)CC2)C1  52.66%
89. Fc1cccc(Cl)c1CN1CCC(c2n[nH]c3ncccc23)CC1  53.65%
90. COc1ccc2c(c1)sc(=NC(=O)CSCC(=O)Nc1nccs1)n2C  54.16%
91. CC(C(=O)N1CCN(C(=O)c2ccc(F)cc2)CC1)n1ccnc1 (centres undefined)  54.41%
92. CCc1nnc2n1CCN(C(=O)c1cc3ccc(F)cc3nc1C)C2  54.85%
93. Cn1ncc2c1CCCC2NCc1ccc(Br)s1 (centres undefined)  54.86%
94. Nc1ccnc(N2CCCC(CO)(Cc3cccc(Cl)c3)C2)n1 (centres undefined)  57.51%
95. COc1ccccc1CC(=O)N1CCC(NCc2ccccn2)CC1  57.64%
96. CCc1nnc2n1CCN(C(=O)CN(CC)CC)C2  58.05%
97. CCc1nnc2n1CCN(C(=O)c1cc3ccc(C)cc3[nH]1)C2  58.05%
98. CC(C)COC1CC2(CCN(Cc3nccn3C)CC2)C1  58.93%
99. CN(Cc1ccncc1)C1COC2(CCN(Cc3nccn3C)CC2)C1 (centres undefined)  64.31%
100. COCCNS(=O)(=O)c1ccc(Cl)c(C(=O)N(C)Cc2sccc2C)c1  64.37%
101. CC(C)(C)n1ncc2c1CCCC2NCc1ccc2c(c1)CCO2 (centres undefined)  64.67%
102. COC1CC2(CCN(Cc3ccc4c(c3)OCO4)CC2)C1  69.22%
103. COC(=O)[C@@H]1C[C@H](NC(=O)c2cc(=O)[nH]c3ccc(C)cc23)CN1C  76.07%
104. CCc1nc(C)c(C(=O)NCC2COc3cc(OC)ccc3C2)o1 (centres undefined)  76.56%
